Source: PubChem BioAssay
Active and inactive are the calls of the source.

Tests used:
[1] = system: Plasmodium falciparum Sir2 (PF13_0152, Sir2A); experiment: pfSir2 binders on small-molecule microarrays, primary screen, biochemical, small-molecule microarray, 635 nm fluorescence (AID 1098); details: small-molecule microarray binding, fluorescence 635 nm; higher = more signal;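 note: score merges spot fluorescence intensity with its signal-to-noise ratio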
[2] = small-molecule microarray binders of probe aDKK1, primary screen, biochemical, biotinylated probe, 635/667 nm fluorescence (AID 1099); details: higher = more signal;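 note: score merges 667nm spot fluorescence with signal to noise across triplicate slides; reference of the scale not given here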
[3] = small-molecule microarray binders of probe aCHRDL2, primary screen, biochemical, biotinylated probe, 635/667 nm fluorescence (AID 1100); details: higher = more signal
[4] = splicing luciferase reporter signal modulators, primary screen, spliceosome inhibition project, cell-based, HEK293, splice +/- reporter (AID 1101); details: luminescence, 24 h, higher = more signal, called active from +8 up or from −8 down;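 note: HEK293 cells carrying a splicing-competent luciferase reporter gene; test concentration not given here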
[5] = biological target: Fibroblast growth factor 10 (Homo sapiens) (UniProt O15520); experiment: FGF10 binders on small-molecule microarrays, primary screen, biochemical, small-molecule microarray, 635 nm fluorescence (AID 1102); details: FGF10 binding, fluorescence 635 nm, higher = more signal
[6] = system: glycogen synthase kinase-3 (GSK3A per assay name; protocol says GSK3B); experiment: GSK3 binders on small-molecule microarrays, primary screen, biochemical, small-molecule microarray, 635 nm fluorescence, GSK3A (AID 1103); details: small-molecule microarray binding, fluorescence 635 nm; higher = more signal; note: the record names both GSK3A and GSK3B
[7] = biological target: Epidermal growth factor receptor (Homo sapiens) (UniProt P00533); experiment: EGFR binders on small-molecule microarrays, primary screen, biochemical, small-molecule microarray, 635 nm fluorescence (AID 1104); details: EGFR binding, higher = more signal;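 note: score merges 667 nm emission intensity with spot signal to noise over triplicate slides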
[8] = biological target: Follistatin-related protein 3 (Homo sapiens) (UniProt O95633); experiment: FSTL3 binders on small-molecule microarrays, primary screen, biochemical, small-molecule microarray, 635 nm fluorescence (AID 1105); details: FSTL3 binding, higher = more signal;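 note: score merges emission near 667 nm and signal to noise per printed spot across three slides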
[9] = biological target: Dickkopf-related protein 1 (Homo sapiens) (UniProt O94907); experiment: DKK1 binders on small-molecule microarrays, primary screen, biochemical, small-molecule microarray, 635 nm fluorescence scan (AID 1106); details: DKK1 binding, higher = more signal;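 note: score merges emission near 667 nm with signal to noise over three replicate slides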
[10] = system: Inhibin beta A chain (activin A); experiment: INHBA (activin A) binders on microarrays, primary screen, biochemical, small-molecule microarray, 635 nm fluorescence scan (AID 1107); details: small-molecule microarray binding, higher = more signal;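 note: mouse activin A protein probed at 4.33 µg/mL on printed slides; score merges bound-protein fluorescence near 667 nm with spot signal-to-noise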

Follistatin-related protein 3 (Homo sapiens), sequence (O95633 whole entry, looked up): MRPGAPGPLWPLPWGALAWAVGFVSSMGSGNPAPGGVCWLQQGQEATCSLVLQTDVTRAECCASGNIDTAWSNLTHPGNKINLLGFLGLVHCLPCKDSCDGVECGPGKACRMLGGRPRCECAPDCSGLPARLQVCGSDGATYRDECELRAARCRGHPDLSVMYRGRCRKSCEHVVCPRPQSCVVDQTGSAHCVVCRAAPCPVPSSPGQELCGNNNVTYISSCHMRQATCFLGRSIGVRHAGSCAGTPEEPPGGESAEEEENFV
Fibroblast growth factor 10 (Homo sapiens), sequence (O15520 whole entry, looked up): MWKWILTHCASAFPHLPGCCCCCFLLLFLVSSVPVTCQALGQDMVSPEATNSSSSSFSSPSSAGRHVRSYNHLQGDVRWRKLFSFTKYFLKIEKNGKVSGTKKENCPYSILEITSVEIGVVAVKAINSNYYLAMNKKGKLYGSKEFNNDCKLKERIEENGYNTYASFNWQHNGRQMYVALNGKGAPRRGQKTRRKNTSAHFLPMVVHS
Epidermal growth factor receptor (Homo sapiens), sequence (P00533 whole entry, looked up): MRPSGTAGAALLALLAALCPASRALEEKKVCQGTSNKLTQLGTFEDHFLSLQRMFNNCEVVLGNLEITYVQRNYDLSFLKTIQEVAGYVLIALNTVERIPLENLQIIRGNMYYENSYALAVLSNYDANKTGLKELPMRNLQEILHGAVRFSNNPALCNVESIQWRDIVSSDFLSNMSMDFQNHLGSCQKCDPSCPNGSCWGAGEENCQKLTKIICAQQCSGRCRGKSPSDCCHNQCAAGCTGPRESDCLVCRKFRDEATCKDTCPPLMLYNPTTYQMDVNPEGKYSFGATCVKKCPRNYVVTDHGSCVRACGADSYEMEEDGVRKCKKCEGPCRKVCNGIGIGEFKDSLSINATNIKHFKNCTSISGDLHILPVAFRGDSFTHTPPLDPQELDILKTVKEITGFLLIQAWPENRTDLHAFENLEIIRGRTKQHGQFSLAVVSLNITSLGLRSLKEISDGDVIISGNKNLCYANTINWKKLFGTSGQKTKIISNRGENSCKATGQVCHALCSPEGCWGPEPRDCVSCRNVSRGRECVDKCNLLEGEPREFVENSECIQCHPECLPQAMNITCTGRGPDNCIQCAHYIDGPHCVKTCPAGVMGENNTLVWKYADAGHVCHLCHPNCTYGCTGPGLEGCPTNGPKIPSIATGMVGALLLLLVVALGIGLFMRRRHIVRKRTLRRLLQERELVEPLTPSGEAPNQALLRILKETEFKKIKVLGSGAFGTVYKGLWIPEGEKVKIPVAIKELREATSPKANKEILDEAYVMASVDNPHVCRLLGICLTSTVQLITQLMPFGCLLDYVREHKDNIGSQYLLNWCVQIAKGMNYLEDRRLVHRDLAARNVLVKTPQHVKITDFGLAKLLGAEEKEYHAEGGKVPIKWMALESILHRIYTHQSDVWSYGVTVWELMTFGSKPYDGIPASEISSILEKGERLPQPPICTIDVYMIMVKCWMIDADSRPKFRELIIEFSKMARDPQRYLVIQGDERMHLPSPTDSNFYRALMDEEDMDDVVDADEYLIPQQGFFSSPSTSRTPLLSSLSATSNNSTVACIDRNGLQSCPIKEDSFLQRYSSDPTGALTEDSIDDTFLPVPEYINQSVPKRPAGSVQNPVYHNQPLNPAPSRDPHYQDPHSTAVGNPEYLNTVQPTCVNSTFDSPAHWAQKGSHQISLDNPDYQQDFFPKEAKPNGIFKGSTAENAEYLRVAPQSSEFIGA
Dickkopf-related protein 1 (Homo sapiens), sequence (O94907 whole entry, looked up): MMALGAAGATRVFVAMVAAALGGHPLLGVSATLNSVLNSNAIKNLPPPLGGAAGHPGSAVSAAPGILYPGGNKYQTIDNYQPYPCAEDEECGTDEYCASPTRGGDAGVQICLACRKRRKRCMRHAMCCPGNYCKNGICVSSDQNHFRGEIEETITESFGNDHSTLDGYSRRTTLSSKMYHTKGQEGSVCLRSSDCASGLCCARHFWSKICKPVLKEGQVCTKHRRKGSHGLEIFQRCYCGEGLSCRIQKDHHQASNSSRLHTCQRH

Compound	composite z-score [1]	composite z-score [2]	composite z-score [3]	z-score [4]	composite z-score [5]	composite z-score [6]	composite z-score [7]	composite z-score [8]	composite z-score [9]	composite z-score [10]
CN(C)C(=O)[C@]1(Cc2ccccc2CN=[N+]=[N-])N=C(c2ccc(OCCCO)cc2)O[C@@H]1c1ccccc1CN=[N+]=[N-]	0.0579	0.423	0.708	0.646 (inactive)	1.17	1.32	-0.0263	1.18	-0.38	0.844
CCOC(=O)C[C@H]1[C@H](OC(=O)Cc2ccc3c(c2)OCO3)[C@@H](NC(=O)c2ccc(-c3ccccc3)cc2)c2cc(OCCCO)ccc2N1C(=O)c1ccc2ccccc2n1	-0.0119	-0.319	-0.486	-2.82 (inactive)	0.556	0.28	0.468	0.321	0.434	-0.0169
COCCOC(=O)N1C(=O)[C@@]2(c3cc(C#Cc4ccc(OC)cc4)ccc31)[C@H](C(=O)N1CCCCCCC1)[C@H]1C(=O)O[C@H](c3ccccc3)[C@H](c3ccccc3)N1[C@@H]2c1ccc(OCCO)cc1	1.37	2.34	1.45	-0.16 (inactive)	1.7	1.33	1.13	1.45	1.76	1.58
COc1cc2c(cc1O)C(C1CC1)N(Cc1cc3c(cc1Br)OCO3)CC2 (stereo not given)	0.802	-0.197	0.655	-0.39 (inactive)	-1.02	-1.26	-1.12	-1.35	-0.948	-0.13
N#Cc1ccc(NN2C(C(O)c3c(F)cccc3Cl)C=CC3C(=O)N(c4ccccc4)C(=O)C32)cc1 (stereo not given)	1.08	1.42	1.19	0.615 (inactive)	0.922	0.943	0.143	1.12	0.125	0.5
CN1C(=O)[C@]2(Cc3ccccc3)N=C(c3ccc(OCCCO)cc3)O[C@@H]2c2ccccc21	1.19	0.566	0.913	-1.18 (inactive)	1.33	1.28	0.367	0.459	0.505	1.14
CN(C)C(=O)[C@]1(Cc2ccccc2N=[N+]=[N-])N=C(c2ccc(OCCCO)cc2)O[C@@H]1c1ccccc1	1.47	0.467	0.787	-1.17 (inactive)	0.818	1.28	0.0161	0.373	-0.121	0.545
CC(=O)n1cc(C(O)C2C=CC3C(=O)N(C)C(=O)C3N2Nc2ccccc2)c2ccccc21 (stereo not given)	0.511	0.906	1.18	1.45 (inactive)	1.17	0.292	1.27	1.4	1.02	1.79
COC(=O)C(CC#Cc1ccc2c(c1)[C@]1(C(=O)N2)[C@H](C(=O)O)[C@H]2C(=O)O[C@H](c3ccccc3)[C@H](c3ccccc3)N2[C@@H]1c1ccc(O)cc1)C(=O)OC	0.472	-0.0082	0.634	0.199 (inactive)	0.284	-0.266	-0.46	-0.662	-0.685	-1.07
[N-]=[N+]=NCc1ccccc1C[C@]1(C(=O)NCC(O)CO)N=C(c2ccc(OCCCO)cc2)O[C@H]1c1ccccc1 (stereo not given in full)	-0.338	1.04	0.889	0.321 (inactive)	-0.337	-0.836	-0.886	-0.689	-1.37	0.51
COCCOC(=O)N1C(=O)[C@@]2(c3ccccc31)[C@H](c1ccc(O)cc1)N1[C@H](c3ccccc3)[C@H](c3ccccc3)OC(=O)[C@H]1[C@@H]2C(=O)NC[C@H](O)c1ccccc1	1.12	-0.0866	-0.0184	-1.07 (inactive)	0.12	0.191	-0.291	-0.195	-0.341	-0.202
NCCCCCNC(=O)[C@@H]1C[C@@H]2C(=O)N[C@@H](Cc3ccccc3)C(=O)N2[C@@H]1c1cccc(OCCO)c1	1.14	0.53	0.359	-0.0581 (inactive)	0.519	0.232	-0.235	-0.374	0.378	0.619
O=C(C1N=C(c2ccc(OCCCO)cc2)N(c2ccccc2)O1)N1CCOCC1 (stereo not given)	0.298	0.56	0.538	-0.799 (inactive)	1.46	1.3	0.0096	0.695	0.858	0.315
CC(C)C[C@@H]1NC(=O)[C@H]2C[C@@H](C(=O)NCCCCCCN)[C@@H](c3ccc(O)cc3)N2C1=O	1.59	1.06	0.808	0.823 (inactive)	0.23	0.247	0.106	0.69	0.731	1.23
C=CCC(OC(C)=O)[C@@H]1[C@@H](N(Cc2cccc3ccccc23)C(=O)c2ccc(-c3ccccc3)cc2)c2cc(OCCCO)ccc2N1C(=O)Cc1ccc(OC)cc1 (stereo not given in full)	0.283	-0.0675	0.0188	-1.08 (inactive)	0.168	0.0341	0.23	0.431	0.0533	0.884
CN1C(=O)C2C=CC(C(O)c3ccc(I)cc3)N(N3CCCCC3)C2C1=O (stereo not given)	1.36	0.382	1.21	1.18 (inactive)	1.07	0.354	0.396	1.34	-0.147	0.72
COc1ccc([Si](C)(C)[C@H]2[C@H](CC(=O)N3CCC[C@H]3CO)O[C@@]3(C(=O)N(Cc4cccc(N5C(=O)c6cccc7cccc5c67)c4)c4ccccc43)[C@@H]2C)cc1	1.45	-0.109	-0.098	0.685 (inactive)	1.29	0.483	0.761	1.25	0.892	0.459
CN1C(=O)C2C=CC(C(O)c3cc(C(F)(F)F)cc(C(F)(F)F)c3)N(N3CCCCC3)C2C1=O (stereo not given)	0.567	0.853	1.01	0.139 (inactive)	0.246	-0.0883	-0.448	0.0198	-0.722	0.291
COc1cc(CO)cc(I)c1O[C@H]1C=C(C(=O)NCCO)C[C@@H](N(CCN2CCOCC2)C(=O)C2CCOC2)[C@@H]1O (stereo not given in full)	0.505	-0.424	-0.544	-0.145 (inactive)	1.29	0.437	-0.0432	0.742	0.507	-0.584
CC(C)(C)OC(=O)CC[C@@]1(C(=O)NCC(O)CO)N=C(c2ccc(OCCCO)cc2)O[C@@H]1c1ccccc1N=[N+]=[N-] (stereo not given in full)	1.72	0.836	1.15	-0.764 (inactive)	1.36	-0.454	-0.468	0.114	0.311	0.906
O=C1C2C=CC(C(O)C(c3ccccc3)c3ccccc3)N(n3cnnc3)C2C(=O)N1Cc1ccccc1 (stereo not given)	0.55	-0.0184	0.571	0.00252 (inactive)	1.25	1.07	-1.18	0.439	1.24	0.581
COc1cc2c(cc1OC)CN(C(=O)[C@H]1[C@@H]3C(=O)O[C@@H](c4ccccc4)[C@@H](c4ccccc4)N3[C@@H](c3ccc(O)cc3)[C@]13C(=O)Nc1ccc(C#CCNC(N)=O)cc13)CC2	1.11	-0.0741	0.0306	-0.996 (inactive)	1.11	-0.294	-0.0357	0.903	0.596	0.544
[N-]=[N+]=NCc1ccccc1[C@H]1OC(c2ccc(OCCCO)cc2)=N[C@@]1(Cc1ccccc1)C(=O)NCc1ccccc1	0.173	0.646	0.894	1.09 (inactive)	0.672	1.27	0.169	0.231	-0.238	-0.151
COCCOC(=O)N1C(=O)[C@@]2(c3cc(C#CCNC(N)=O)ccc31)[C@H](C(=O)NC[C@H](O)c1ccccc1)[C@H]1C(=O)O[C@H](c3ccccc3)[C@H](c3ccccc3)N1[C@@H]2c1ccccc1OCCO	1.5	-0.547	0.218	-0.0247 (inactive)	1.04	0.628	0.366	1.01	0.711	1.05
O=C(c1ccccc1)N1Cc2ccccc2[C@@H]2OC(c3ccc(OCCCO)cc3)=N[C@]2(Cc2ccccc2)C1=O	1.35	0.114	0.431	-0.0808 (inactive)	1.24	1.33	0.444	1.03	0.0731	0.3
O=C(O)[C@@]1(CCS(=O)(=O)c2ccccc2)COC(c2ccc(OCCCO)cc2)=N1	0.6	0.458	1.05	0.733 (inactive)	0.0185	-0.62	-0.939	-0.928	-1.17	1.19
CCOC(=O)C[C@H]1[C@H](OC(=O)Cc2ccc3c(c2)OCO3)[C@@H](NC(=O)c2ccc(-c3ccccc3)cc2)c2cc(OCCCO)ccc2N1C(=O)Cc1ccc(OC)cc1	0.489	0.55	0.456	-2.01 (inactive)	0.463	0.116	-0.0154	0.543	-0.0143	0.0884
C[C@]1(C(=O)NC2CC2)c2ccccc2C(=O)N(Cc2cc(C(F)(F)F)cc(C(F)(F)F)c2)[C@H]1c1ccc(CO)cc1	1.56	0.757	0.298	-0.402 (inactive)	0.711	0.948	0.279	0.865	0.585	0.592
CCOC(=O)[C@H]1CC=C2CC1C(=O)N1CCC[C@@H]1[C@@H]2O[Si](C)(C)C(C)(C)C (stereo not given in full)	-0.105	-0.539	-1.04	0.582 (inactive)	-0.997	-1.22	-0.265	-1.02	-0.177	0.928
